Assay results reported in ChEMBL document CHEMBL4513216, “Probing the Open Global Health Chemical Diversity Library for Multistage-Active Starting Points for Next-Generation Antimalarials” (ACS Infect Dis, 2020).
About 8,600 (12%) of roughly 69,000 compounds showed an effect of 50% or more. Many of the other results were omitted from the sample, so strong results are more common in it than they were.

test system: Plasmodium berghei; assay: Screen against P. berghei liver stage (PbLuc), transformed with Luciferase, at 10uM; type: functional, HepG2; conditions: tested at 10 uM

SMILES	INHIBITION [%]
COCc1nc2cc(NCc3csc(C)n3)ccc2o1	14.9
COc1ccc(CN(Cc2cn(C)nc2C)CC2CCCO2)c(OC)c1 (stereo not given)	21.9
CC(NC(=O)CSCC#N)c1ccc(F)cc1 (stereo not given)	-13.3
COc1cccc(CN(C)C(=O)CCC(=O)c2ccc(Cl)cc2)c1OC	40.1
CC(C)Oc1ccc(CN)c(C(F)(F)F)c1	10
COc1ccc(CCN(C)C(C(=O)O)c2ccc(F)c(C)c2)cc1OC (stereo not given)	16.7
CCS(=O)(=O)Nc1cnn(Cc2cccc(C)c2)c1	-2.64
C[C@@H]1C[C@@H]2CCN(Cc3ccccn3)C[C@H]2O1	55.5
CCCn1nccc1-c1cnc(CC2CCN(C(C)=O)C2)cn1 (stereo not given)	19.3
CN1CCC(N(C)CCC(=O)N2CCC(Cc3ccc(F)cc3)CC2)C1 (stereo not given)	66.4
CN(C)CCN(C)c1nc(CCc2ccccc2)nc2c1cnn2C	-13.4
O=C(c1cncs1)N1CCOCC(Cc2ccncn2)C1 (stereo not given)	11.235
O=C(NCc1ccco1)[C@@H]1CCO[C@@H]2CCN(c3ncccn3)C[C@H]21	17.1
c1cc(CN2CC[C@H]3CO[C@H](CN4CCOCC4)[C@H]3C2)cs1	2.59
CC(C)c1nnc2ccc(N3CCC(C(=O)NC4CC4)CC3)nn12	-18.9
O=C(CC1C=CCC1)Nc1ncn(CC(=O)N2CCCCCC2)n1 (stereo not given)	50.6
CC(C)(C)n1ncc2c(=O)n(CC(=O)NCc3ccccc3Cl)cnc21	71.4
N#CCCN(C(=O)CN1CCCC1C1CCCCC1)c1ccccc1 (stereo not given)	5.14
COCCOc1ccc(NC(=O)N2CCOC(C(N)=O)C2)cc1F (stereo not given)	15.9
CSc1ncccc1C(=O)Nc1ccc(Cn2ccccc2=O)cc1	9.16
O=C(c1cnccn1)N1C[C@@H]2C[C@@H](c3nc(C4CC4)cs3)O[C@@H]2C1	10.7
Cc1cc(CN2CCN(C(=O)NC(C)c3ccncc3)CC2)on1 (stereo not given)	14.9
Cc1ncsc1C(=O)NC1CCN(CCC(N)=O)CC1	24
Cc1nc(N2CCC(C)CC2)ncc1-c1cc(O)nc(N2CCCC2)n1	53.2
O=C(CCn1cnnn1)N1CCCC(CO)(CCCc2ccccc2)C1 (stereo not given)	23.1
c1cncc(N2CCCn3nnc(COCC4CC4)c3C2)c1	20.6
O=C1CCC(CCC(=O)N2CCCC2c2nccs2)=NN1 (stereo not given)	27.6

SMILES	INHIBITION [%]
O=C(c1c2c(N3CCCC3)ncnc2n2ccccc12)N1CCOCC1	36.2
O=c1ccc2c(n1Cc1cccnc1)CCN(C1CCOC1)CC2 (stereo not given)	39.4
Fc1cnc(N2CCN3C[C@H](Oc4cncnc4)C[C@H]3C2)nc1	56.4
Cn1nccc1CN1CCOC(c2ccc(-c3cncnc3)cn2)C1 (stereo not given)	23.8
COc1ccc2[nH]c3c(N(C)CC4OCCO4)ncnc3c2c1	-112
COc1cc2nc(NCCN3CCNC3=O)cc(C)c2cc1OC	-13.4
O=C(c1ccnc(C2CCNCC2)c1)N1CCCC1	7.43
Cc1occc1C(=O)N1CCCC(C2=Nc3ccccc3S(=O)(=O)N2)C1 (stereo not given)	-7.679
Cc1c(C2CC2)n[nH]c1NC(=O)C1CCCN(C(=O)NCC(C)C)C1 (stereo not given)	35.7
CSCCC(O)C(=O)N(C)Cc1cnn(-c2ccc(F)cc2)c1 (stereo not given)	24.2
Cc1nc(N(C)C)ncc1C(=O)N[C@@H]1CCc2ccccc21	27.4
CN(C)C(=O)c1cccc(Nc2cnn(C)c2)c1	33.5
Cn1cc(N2CC3(CCN(Cc4nccs4)CC3)OCC2=O)cn1	26.3
CC(C)CCn1cc(C(C(=O)O)N2CCC(c3ccncc3)CC2)cn1 (stereo not given)	23.9
CC(Nc1nc2c(cnn2C)c(=O)[nH]1)c1ccc(F)cc1 (stereo not given)	23.1
Cc1cccc(=O)n1CCC(=O)N1CC[C@@](O)(C2CCC2)[C@H](C)C1	47.6
O=C(c1ccccn1)N1CCc2ncc(Cn3cccn3)n2CC1	-14.2
c1cnc2c(c1)cc(C1CCOCC1)n2CCN1CCOCC1	32.4
COc1ccc(C)cc1CN1CCOC(Cn2nc(C)nc2C)C1 (stereo not given)	-10.6
Cc1noc(CN(C)c2nc(-c3ccco3)nc3c2CCN(C)CC3)n1	28.8
CC(C)c1nnc2n1CCN(C(=O)c1ccnc(N(C)C)c1)C2	42
CN(C)c1ccc(C(=O)N2CCN(c3cnccn3)CC2)cn1	2.1
Cc1[nH]c2ccc(C#N)cc2c1CCNc1ncnc2c1CCNCC2	44.3
O=C(Nc1cnccn1)[C@@H]1CCO[C@@H]2CCN(Cc3ccsc3)C[C@@H]21	12.4
CC(C)CC(NCc1ccsc1)c1ccccn1 (stereo not given)	44.6
CCCc1noc(CCC(=O)N2CCCC(c3ccn[nH]3)C2)n1 (stereo not given)	16.8
CNc1nc(CNC(=O)Nc2ccccc2SC)cs1	6.14

SMILES	INHIBITION [%]
COCC(C)N1CCN(CCc2ccc3c(c2)CCO3)CC1 (stereo not given)	51.9
Cc1noc(C(C)N2CCN(Cc3nc(C)c(C)o3)CC2)n1 (stereo not given)	-2.143
Cc1cc(C)nc(N2CCC(CNC(=O)c3cnccn3)CC2)n1	-51.4
CCC(C)(C)N(C)CCOc1cccc(S(C)(=O)=O)c1	23.2
O=C(COc1cccc(F)c1)N1C[C@H](CO)C[C@H](CN2CCCC2)C1	10.42
CSC(C)C(=O)N1CCCN(c2ncccc2C#N)CC1 (stereo not given)	1.78
CC(C)CNC(=O)CN1CCCC(c2ccc(C(=O)O)cc2)C1 (stereo not given)	33
Cn1cc(C(=O)Nc2cccc(Oc3ccncc3)c2)ccc1=O	51.5
CN(CCC(O)c1ccccc1)Cc1ccccc1C#N (stereo not given)	41.1
Cc1cc(NC(=O)CN(CC(C)O)c2ccccc2)on1 (stereo not given)	51.3
COc1ccc(Cl)cc1CS(=O)(=O)Cc1nc(C2CC2)no1	-3.96
CN(C)Cc1cc(C2CCCCN2S(=O)(=O)c2cccc(Cl)c2)nn1C (stereo not given)	37.8
CCCNC(=O)CCOc1cccc(F)c1	14.465
Cn1cc(-c2cnc(-c3ccnn3C)nc2)cc1C(=O)NC1CC1	24.6
O=C(COc1cccc(F)c1)N1C[C@@H](O)[C@H](N2CCCC2)C1	53.5
CC(NC(=O)Cn1ccc(=O)n(C)c1=O)c1ccccc1F (stereo not given)	-27.8
N#Cc1ccnc(N2CCN(Cc3cccc(F)c3)CC2)c1	-23.7
COc1ccc2c(c1)CC(C(=O)N(C)CCCc1cnn(C)c1)CO2 (stereo not given)	-1.91
CNC(=O)[C@@H]1CCO[C@@H]2CCN(CCc3ccccc3)C[C@H]21	8.52
COCCCN1Cc2cccc(NC(=O)c3cc(F)ccc3F)c2C1	32.9
O=C(Nc1cccnc1)C1CCCN(c2cc(-n3cccn3)ncn2)C1 (stereo not given)	50.2
CC1CCCN(Cc2ccc(CNC(=O)NCc3ccncc3)cc2)C1 (stereo not given)	22.5
CC(=O)N1CCC2(CCN(CC3CCCCC3)C2)CC1	51.9
Cn1cc(C(=O)N2CC[C@@H]3[C@@H]2CCN3Cc2ccccc2)cn1	5.44
CCn1ccnc1CN1CCCN(C(=O)c2cccn2C)CC1	56.6
Cc1[nH]ccc1C(=O)Nc1cccc(CN2CCC(CO)CC2)c1	25.3
CC(c1nc(C2CC2)no1)N(C)Cc1cccc(F)c1 (stereo not given)	53.4

SMILES	INHIBITION [%]
CSc1ccc(C(=O)C2CCCN(C(=O)CCn3cnnn3)C2)cc1 (stereo not given)	5.91
Cc1csc(N2CCN(Cc3nccn3C)CC2C)n1 (stereo not given)	30
O=C(O)CN1CCC(F)(F)C2(CCN(c3ccccc3)C2)C1 (stereo not given)	53.9
CC(C)c1nccn1C1CCCN(C(=O)c2cc(C(N)=O)cs2)C1 (stereo not given)	35.3
Cc1csc(CNC(=O)CCCc2cccs2)n1	3.48
COc1cc(C)nc(N2CCN(C(=O)CCc3ccncc3)CC2)n1	7.18
Cc1ccn(CCC(=O)NCc2ccc(C)o2)n1	27.5
O=C1c2cc(Br)cc(Br)c2OCC1(CN1CCCC1)CN1CCCC1	59
O=C(NCCc1coc(-c2ccc(F)cc2)n1)NC1CCC(O)CC1 (stereo not given)	54.6
CCN1CC2(CC1=O)CN(C(=O)c1ccco1)CCN(C(=O)N(C)C)C2 (stereo not given)	5.14
O=C(c1cncc(Br)c1)N1CCCc2c(F)cc(F)cc21	0.705
Cc1ccc(CN2CCOC3(CCN(C(=O)C4CC=CC4)CC3)C2)cc1	55.6
CC(C)[C@@H]1CN(Cc2ccccn2)C[C@H]1NS(=O)(=O)N(C)C	9.72
Cc1nnc2n1CCN(C(=O)c1cn(-c3ccccc3)nn1)C2	-53.6
CC(=O)N1CCCC(Cc2cnc(-c3c(C)nn(C)c3C)cn2)C1 (stereo not given)	-10.4
Cc1nccn1-c1nccnc1C1CCCN(C)C1 (stereo not given)	34.55
CN1CCN(CCO)C(=O)C12CCN(c1nccs1)CC2	23.1
CN(CCc1ccncc1)C(=O)C1CSCN1C(=O)CC(C)(C)C (stereo not given)	-23.8
CN(C)CCOCC1CN(Cc2ccsc2)Cc2nnn(C)c21 (stereo not given)	38.2
Cc1cnn(CCC(=O)N2CCN(c3ccc(C#N)cn3)CC2)c1	5.9
CCn1ccnc1CN1CCN(CCc2ccncc2)CC1C (stereo not given)	24.7
CCOCc1ncn2c1CN(C(=O)Nc1ccccc1)CC2	-27
Cc1cc(C)c(S(=O)(=O)Nc2c(C)nc(N(C)C)nc2C)cc1C	4.12
CCN(CC1CN(Cc2ccn(C(C)C)n2)CCO1)c1cccnn1 (stereo not given)	54.3
